Structures are written as SMILES. Inconclusive results are not listed. Calls of active or inactive are those of the source. Calls follow the shape of the dose curve; as a rule, active = well fitted cell-killing curve with a large enough effect in the repeat runs; inconclusive = weak or mixed curves, or effect the other way; inactive = flat fitted curve, though single readings scatter.
% is scaled to controls: 0 for no effect and ±100 for the full control effect; potency is read from the fitted curve at half-maximal effect.

This test can be described thus: Human pregnane X receptor (PXR) small molecule agonists, qHTS cell viability counter screen (AID 1346977). Also: nearly all actives have a fitted effect of over 50% in size. The settings on record: PXR-Luc HepG2 viability, CellTiter-Fluor, 24 h; series mostly up to 92.4 µM; activity change, negative = cytotoxicity: at the top concentration. The source says:
U.S. Tox21 Program National Center for Advancing Translational Sciences [NCATS] NIH Chemical Genomics Center [NCGC] U.S. Environmental Protection Agency [EPA] National Institutes of Environmental Health Sciences [NIEHS] National Toxicology Program [NTP] U.S. Food and Drug Administration [FDA] Tox21 Assay Overview: The human pregnane X receptor (hPXR) regulates the expression of several drug metabolizing enzymes and induction of these proteins is a major mechanism for developing drug resistance in cancer. One such key enzyme catalyzing the drug metabolism is cytochrome P450 3A4 (CYP3A4). Changes in CYP3A4 expression affect drug metabolism, thereby reducing the therapeutic efficacy and altering toxicological response to a drug and which finally causes adverse drug interaction. To screen Tox21 libraries for compounds that activate hPXR-mediated CYP3A4 gene expression, PXR-Luc HepG2 cells were used. Also cytotoxicity of the compounds was tested in parallel by measuring the cell viability using CellTiter-Fluor assay system in the same wells.
Tox21 Assay Protocol Summary: PXR-Luc HepG2 cells were dispensed at 2,000 per well in 5uL of assay medium containing 5% charcoal-stripped FBS into white solid bottom 1536-well plates (Corning Life Sciences, Corning, NY) using a Multidrop Combi (Thermo Scientific, Waltham, MA) dispenser. The assay plates were incubated at 37 C and 5% CO2 for 5hr, and then 23nL of compounds dissolved in DMSO and positive control were transferred using a Pintool station (Wako, San Diego, CA). The assay plates were incubated at 37C and 5% CO2 for 24hr. For cytotoxicity read, after 23hr incubation at 37C, 1uL CellTiter-Fluor reagent (Promega Corporation, Madison, WI) was added to each well of the assay plates using Flying Reagent Dispenser (FRD, Aurora Discovery, San Diego, CA). After 1hr incubation at 37C and 5% CO2, the fluorescence signal was quantified using a ViewLux plate reader (PerkinElmer, Shelton, CT).
A general note: qHTS replaces the single test concentration by a dilution series.
Regarding `CCCCCCCCCCC(=O)O`, the “activity change, negative = cytotoxicity” value is -22.5% (inactive).
Take `CC(C)(C)CC(=O)OCC(=O)[C@@]1(O)CC[C@H]2[C@@H]3CCC4=CC(=O)C=C[C@]4(C)[C@H]3[C@@H](O)C[C@@]21C`: the “activity change, negative = cytotoxicity” value was 4.07% [at 42.5 µM] (inactive).
In the case of `FC(F)(F)c1ccccc1Cl`, the “activity change, negative = cytotoxicity” value is -1.76% (inactive).
The same measure, in the same setting: under `CC1(C)O[C@@H]2C[C@H]3[C@@H]4C[C@H](F)C5=CC(=O)C=C[C@]5(C)[C@H]4[C@@H](O)C[C@]3(C)[C@]2(C(=O)CO)O1` stands 0.975% [at 42.5 µM] (inactive); under `Cc1ccco1`, -5.25% (inactive); under `CC(=O)Nc1ccc(C)cc1C`, -0.617% (inactive).
Consider `CC(C)(c1ccccc1)c1ccccc1`, for which the “activity change, negative = cytotoxicity” value is -7.37% (inactive).
On the same count and under the same terms, under `CCCC(=O)C(=O)O` stands -2.77% (inactive).
Same read-out and setting: under `O=C(Nc1cccc2c(=O)cc(-c3nn[nH]n3)oc12)c1ccc(OCCCCc2ccccc2)cc1` stands -2.4% [at 42.5 µM] (inactive).
On to `CC(=O)NC1(c2cccc(F)c2)CCN(CC[C@@]2(c3ccc(Cl)c(Cl)c3)CN(c3ccccc3)C(=O)CO2)CC1`, for which the Potency is 34.5 µM (active).
With `CCn1cc(C(=O)O)c(=O)c2cc(F)c(N3CCNCC3)cc21`, the “activity change, negative = cytotoxicity” value was 8.16% [at 42.5 µM] (inactive).
Still for that read-out and setting: under `Cc1cc(C)cc(N)c1` stands 0.33% (inactive).
`Brc1cc(Br)c(Oc2cc(Br)c(Br)cc2Br)cc1Br`: the “activity change, negative = cytotoxicity” value is 1.17% [at 42.5 µM] (inactive).
As to `Cc1cc(C)c(N)cc1C`, the “activity change, negative = cytotoxicity” value is 5.98% (inactive).
Still for that read-out and setting: under `O=c1cc(-c2ccccc2)oc2ccc3ccccc3c12` stands -11.6% (inactive).
For the compound `CCCC(C(=O)OCCN(CC)CC)(c1ccccc1)c1ccccc1`, the Potency was 26.6 µM (active).
`O=C1C(=O)c2ccccc2C(O)=C1C1CCC(c2ccc(Cl)cc2)CC1` (stereo not given): the Potency is 11.9 µM (active).
On to `Cc1cc2c(OCC(CNC(C)(C)C)OC(=O)c3ccccc3)cccc2[nH]1` (stereo not given), for which the “activity change, negative = cytotoxicity” value is -3.41% [at 42.5 µM] (inactive).
As for `COc1ccccc1N1CCN(CCCCNC(=O)c2ccc(-c3ccc(C(C)=O)cc3)cc2)CC1`, the “activity change, negative = cytotoxicity” value is -2.13% [at 42.5 µM] (inactive).
Still for that read-out and setting: the result for `COc1ccc(OC(=O)N(CC(=O)O)Cc2ccc(OCCc3nc(-c4ccccc4)oc3C)cc2)cc1` reads 0.583% [at 42.5 µM] (inactive).
`O=c1cc(-c2ccccc2)oc2cc(O)cc(O)c12`: the Potency is 54.5 µM (active).
Regarding `O=C(OC(=O)c1ccccc1)c1ccccc1`, the “activity change, negative = cytotoxicity” value is 8.46% (inactive).
The same measure, in the same setting: under `C/C=C/C=C/C=O` stands 3.62% (inactive); under `C[C@]12CC[C@@H]3c4ccc(O)cc4CC[C@H]3[C@@H]1CC[C@@H]2OC(=O)CCC1CCCC1`, -11.2% [at 42.5 µM] (inactive); under `O=C1NCCN1CCO`, 2.91% (inactive).
Turning to `Cc1ccc(OC(=O)c2ccccc2O)cc1`, the “activity change, negative = cytotoxicity” value was 2.99% (inactive).
Consider `NC1[C@H]2CN(c3nc4c(cc3F)c(=O)c(C(=O)O)cn4-c3ccc(F)cc3F)C[C@@H]12` (stereo not given in full), for which the Potency was 29.8 µM (active).
Take `CCOc1ccc(Cc2nccc3cc(OCC)c(OCC)cc23)cc1OCC`: the Potency is 26.6 µM (active).
For `CCN(CC)CCNC(=O)COc1ccc(OC)cc1`, the “activity change, negative = cytotoxicity” value is 5.28% [at 42.5 µM] (inactive).
As for `O=C(OCC(O)CO)c1ccccc1Nc1ccnc2cc(Cl)ccc12` (stereo not given), the Potency was 26.6 µM (active).
Take `COc1cc(Nc2c(C#N)cnc3cc(OCCCN4CCN(C)CC4)c(OC)cc23)c(Cl)cc1Cl`: the Potency is 11.9 µM (active).
With `CCCCCCNC(=O)n1cc(F)c(=O)[nH]c1=O`, the “activity change, negative = cytotoxicity” value is -13% [at 42.5 µM] (inactive).
In the case of `COC(=O)[C@H]1[C@H]2C[C@@H]3c4[nH]c5cc(OC)ccc5c4CCN3C[C@H]2C[C@@H](OC(=O)/C=C/c2ccc(O)c(OC)c2)[C@@H]1OC`, the Potency was 23.7 µM (active).
With `C=C1C[C@@]23CC[C@H]4[C@@](C)(CCC[C@@]4(C)C(=O)O[C@@H]4O[C@H](CO)[C@@H](O)[C@H](O)[C@H]4O)[C@@H]2CC[C@]1(O[C@@H]1O[C@H](CO)[C@@H](O)[C@H](O[C@@H]2O[C@H](CO)[C@@H](O)[C@H](O)[C@H]2O)[C@H]1O[C@@H]1O[C@H](CO)[C@@H](O)[C@H](O)[C@H]1O)C3`, the “activity change, negative = cytotoxicity” value is -0.653% (inactive).
The same measure, in the same setting: under `C/C=C(/C(=C/C)c1ccc(O)cc1)c1ccc(O)cc1` stands -4.05% [at 42.5 µM] (inactive); under `CCC1CO1` (stereo not given), 0.734% (inactive).
Same read-out and setting: under `CC1(C)S[C@@H]2[C@H](NC(=O)C(c3ccccc3)S(=O)(=O)O)C(=O)N2[C@H]1C(=O)O` (stereo not given in full) stands -0.281% [at 42.5 µM] (inactive); under `Nc1cccc2c1CN(C1CCC(=O)NC1=O)C2=O` (stereo not given), 2.09% [at 42.5 µM] (inactive).
Still for that read-out and setting: the result for `Nc1ncnc2c1ncn2[C@H]1CC[C@@H](CO)O1` reads -2.93% (inactive); that for `O=C=Nc1ccc(Cl)c(Cl)c1`, -1.33% (inactive).

(Values after PubChem BioAssay (Tox21).)
